This is part of a sample that, as a whole, favours compounds with a hit. Of some 83,000 tested, about 20% had one in any assay.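 96-well plates, one dose, 48 hours. Percent growth reported; active if below 10.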 Unmarked numbers belong to inactive results. Activity calls are given as the source filed them.
Test system: A549/ATCC NSCLC
Assay: NCI-60 one-dose screen, 48 h (100 = growth as untreated, 0 = no growth, -100 = all killed)
Conditions: 10 µM unless noted
Method: Growth inhibition of the A549/ATCC human Non-Small Cell Lung tumor cell line is measured as a screen for anti-cancer activity. Cells are grown in 96 well plates and exposed to the test compound for 48 hours. Compounds are tested at a single concentration, which is 10^-5 M for most compounds. The reported endpoint is percent growth (GI% or GIPRCNT), where numbers from 0 - 100% represent growth inhibition, and numbers from -100% - 0 represent cell death. For example, a value of 40 represents 60% growth inhibition. A value of 0 means no net growth occurred over the course of the experiment. A value of -40 indicates 40% of cells at the beginning of the experiment died by the end of the experiment. A value of -100 means all cells are dead at the end of the experiment.
NCI-60 Human Tumor Cell Lines Screen was performed using the standard one-dose NCI protocol, which is described in more detail at https://dtp.cancer.gov/discovery_development/nci-60/default.htm.
Compounds with GIPRCNT values below 10 were considered active. Activity score was based on GIPRCNT using the following formula: […]
Score is 0 for GIPRCNT values of 100 or above, 50 for GIPRCNT values of 0, and 100 for GIPRCNT values of -100.

In order of rising growth:
1. N#CSc1c[nH]c2ccc(/C=C/C(=O)/C=C(O)/C=C/c3ccc4[nH]cc(SC#N)c4c3)cc12  12.4%
2. CS(=O)/C(C#N)=C\C=C\c1cccc(Cl)c1 (stereo not given)  20%
3. Clc1ccc(Nc2nnc(CNc3ccccc3)c3ccccc23)cc1  20.3%
4. COc1cc(/C=C/c2cn[nH]c2-c2ccc(C)cc2)cc(OC)c1OC  29.2%
5. O=c1cc(CNc2cc(F)cc(F)c2)c2ccc(I)cc2[nH]1  38.6%
6. COC12C=C/C(=C(/C(=O)OCc3csc(SC)n3)C(=O)CCCCCCCCC3(OC)C=C/C(=C(/C(=O)OCc4cnc(SC)s4)C(=O)CCCCCCCC1)O3)O2 (stereo not given)  39.8%
7. COCCn1cc(-c2nc(-c3cn(CCOC)c4ncccc34)cs2)c2cc(F)ccc21  53.7%
8. Nc1nc(N)c2c(n1)NC(c1cccc(Nc3ccnc4cc(C(F)(F)F)ccc34)c1)CC(c1ccc3c(c1)OCO3)=N2 (stereo not given)  60.3%
9. Cc1ccc(O)c(NC(=O)c2cccc(Nc3ccnc(C(F)(F)F)c3)c2)c1  60.3%
10. Cc1ccc(-c2csc(NC(=O)CSc3nc(N)cc(N)n3)n2)cc1  62.7%
11. O=C1/C(=C/c2cccc(Br)c2)COc2ccc(O)cc21  66.2%
12. O=C1C=C(SCCO)C(=O)c2ccccc21  68.1%
13. Cc1cccc(-c2nc(C(C)C)sc2-c2ccnc(NCCCNS(=O)(=O)c3ccc(Cl)cc3)c2)c1  74.8%
14. CC(C)c1ccc2c(c1)CC[C@H]1[C@](C)(C(=O)OCC#CCN3CCCC3)CCC[C@]21C  75%
15. COc1ccc(C/C(C)=C(\c2ccc(Cl)cc2)c2ccc(OCCN3CCCC3)cc2)cc1  79%
16. COc1ccc(C(=O)C/C(=C\c2ccc(O)c(OC)c2)C(=O)NN)cc1  80%
17. C=CC(CC(c1ccccc1)(c1ccccc1)c1ccccc1)N(CC)CC (stereo not given)  82.5%
18. CN1c2ccccc2S(=O)(=O)n2c(SCC(=O)Nc3nc4ccc(F)cc4s3)nnc21  82.8%
19. COc1cc2c(c(OC)c1OC)C(=O)CC(c1cccc(C(=O)Nc3ccc(C#N)cc3)c1)O2 (stereo not given)  87.4%
20. CC(=O)c1ccc(-n2cc(CN3CCN(c4cc5c(cc4F)c(=O)c(C(=O)O)cn5C4CC4)CC3)nn2)cc1  89.8%
21. O=C1Nc2ccc(Cl)cc2/C1=C/c1ccc[nH]1  90.3%
22. CC(C)CCC[C@@H](C)[C@H]1CC[C@H]2[C@@H]3CC=C4c5sc(Nc6cc(C(F)(F)F)cc(C(F)(F)F)c6)nc5CC[C@]4(C)[C@H]3CC[C@]12C  92.1%
23. C=C1C(=O)O[C@H]2[C@H]1CC/C(COC(=O)/C=C\C(=O)NCc1ccc(Cn3c(=O)sn(CCCCl)c3=O)cc1)=C\CC[C@@]1(C)O[C@@H]21  92.7%
24. Cc1cn(C)cn1  94.2%
25. O=C(c1cccc(N2CCOCC2)n1)c1c[nH]c2ccccc12  95.3%
26. CCCCNC(=O)c1ccc2c(c1)nc(-c1ccccc1)n2C1CCCCC1  95.9%
27. CC1SC(c2ccccc2O)N(NC(=O)CCC(=O)c2nc3ncccc3[nH]2)C1=O (stereo not given)  96.2%
28. COc1ccc(/C=N/Nc2c3ccccc3nc3ccccc23)cc1  96.5%
29. CC1(C)CC(=O)C2=C(C1)C(c1ccc(Cl)cc1)n1ncc(C#N)c1N2 (stereo not given)  101%
30. CC1=C(Cl)C(=O)c2cc(C)ccc2C1=O  101%
31. C=C[C@@]1(C)CC(=O)[C@@H](C(C)(C)c2cn(C)c3ccc(Br)cc23)C[C@@H]1O[Si](C)(C)C(C)(C)C  102%
32. Nc1cc(C(=O)O)cc(-n2c(O)c(C=C3N=c4ccccc4=N3)sc2=S)c1  104%
33. O=c1oc2c(cnc3ccccc32)cc1-c1cccc(Cl)c1  104%
34. CNC(=O)NCC1OC(n2cnc3c(NC(=O)Nc4ccccc4)ncnc32)C2OC(=O)CC12 (stereo not given)  120%

For `COC1C(O)CC(OC2CC(OC3CC(O[C@@H]4C(=O)c5c(cc6cc(OC7CC(OC8CC(O)C(O)C(C)O8)C(O)C(C)O7)c(C)c(O)c6c5O)CC4[C@H](OC)C(=O)C(C)=O)OC(C)C3O)OC(C)C2O)OC1C` (stereo not given in full), the growth was 1.9% (active).
For `c1ccc(-c2c(-c3ccccc3)[n+](Cc3ccc4ccccc4c3)cn2Cc2ccc3ccccc3c2)cc1`, the growth was -81.8% (active).
`Ic1ccc(Nc2nc3nonc3nc2Nc2ccc(I)cc2)cc1` was tested, and the growth was 4.13% (active).
In the case of `COc1cc(/C=C/C(=O)c2cc(OC)c(OC)c(OC)c2)ccc1Oc1nc2c(c(=O)n(C)c(=O)n2C)n1C`, the growth was -13.2% (active).
In the case of `N=C(N)c1ccc(-c2ccc(-c3cc(Cl)cc(Cl)c3)s2)s1`, the growth was -52.8% (active).

Compound `O=C(NC1CCC(Br)CC1)C1CCCC(S(=O)(=O)NC2CCCCC2)C1` (stereo not given) has a growth of 10.4% [25 µM].

Reference: PubChem BioAssay (NCI)
